In PubChem BioAssay AID485270 (The Scripps Research Institute Molecular Screening Center, 2010):
Among all 330,000 compounds or so, about 5,800 (1.8%) were called active. The entries come from a sample that favours actives as a whole. A number with no mark means an inactive call. No stated cut-off is given here; in the data, active means inhibition mostly above about 38% (no sharp cut-off); inactive means mostly below about 40%.

Each compound was assayed against Orexin/Hypocretin receptor type 1 (Homo sapiens) (UniProt O43613) (assay: antagonists of human orexin 1 receptor (OX1R) (AID 485270;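 further: 0% = agonist challenge alone and 100% = reference antagonist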)). Details: OX1R-expressing cells, FRET antagonist read-out; at 6.6 µM; stronger effect = higher value.
Sequence of Orexin/Hypocretin receptor type 1 (Homo sapiens) (O43613 whole entry, looked up): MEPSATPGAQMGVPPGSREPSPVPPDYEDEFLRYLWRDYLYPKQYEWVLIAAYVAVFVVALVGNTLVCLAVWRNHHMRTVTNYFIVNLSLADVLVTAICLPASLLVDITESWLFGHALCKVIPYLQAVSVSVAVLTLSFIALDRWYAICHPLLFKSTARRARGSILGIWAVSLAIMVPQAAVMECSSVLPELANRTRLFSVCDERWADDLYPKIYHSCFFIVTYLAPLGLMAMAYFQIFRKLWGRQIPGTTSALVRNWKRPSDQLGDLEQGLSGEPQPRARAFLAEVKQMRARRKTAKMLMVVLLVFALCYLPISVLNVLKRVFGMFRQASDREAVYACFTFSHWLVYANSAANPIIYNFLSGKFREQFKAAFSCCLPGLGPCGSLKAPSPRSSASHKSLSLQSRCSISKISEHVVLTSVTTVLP
Cc1ccc(S(=O)(=O)N(C)c2ccc(OCC(=O)OCc3ccc(C#N)cc3)cc2)cc1 gave an inhibition of 5.89%.
In the case of O=C(NN=C1CCC(=NNC(=O)c2cccnc2)CC1)c1cccnc1, the inhibition is reported as 1.73%.
Work on O=C(Nc1ccccc1)O/N=C1\CCCCC1c1ccc([N+](=O)[O-])cc1[N+](=O)[O-] (stereo not given) yielded an inhibition of 28.9%.
For O=C(c1ccc2c(c1)OCO2)N1CCOCC1, the inhibition was 14.4%.
Work on O=[N+]([O-])c1ccc(NCCCN2CCOCC2)c(Cl)c1 yielded an inhibition of 10.8%.
COc1ccccc1N1CCN(S(=O)(=O)c2ccc(Cl)cc2)CC1 showed an inhibition of 4.56%.
Compound O=C(COC(=O)COc1ccccc1F)Nc1cccc(S(=O)(=O)N2CCCCC2)c1 has an inhibition of -4.71%.
For O=C(CSc1nnc(-c2ccc([N+](=O)[O-])cc2)o1)Nc1ccccn1, the inhibition was 20.6%.
In the case of CCOC(=O)C(C)Oc1cccc2c(=O)n(CC(=O)NCCc3ccc(OC)c(OC)c3)ccc12 (stereo not given), the inhibition is reported as 37% (active).
In the case of O=C(O[C@H]1[C@H](Cc2ccccc2)NS(=O)(=O)[C@H]2C[C@@H]3C=C[C@]12O3)c1ccc([N+](=O)[O-])cc1, the inhibition is reported as 15.9%.
In the case of CCc1cccc2c(=O)c(C(=O)NCCCOC)c[nH]c12, the inhibition is reported as 21.4%.
CC(C)(C)NS(=O)(=O)NC(=O)C1=C(N2CCCC2)COC1=O was tested, and the inhibition was -2.54%.
In the case of Cc1noc(C)c1NC(=O)Nc1ccc2c(c1)C(=O)N([C@H](C)CO)C[C@H](C)[C@@H](CN(C)C(=O)Nc1ccccc1)O2, the inhibition is reported as -3.75%.
In the case of CCCNC(=O)C1CC(=O)N(c2ccc(OCC(=O)Nc3cccc(C)c3C)cc2)C1 (stereo not given), the inhibition is reported as 7.42%.
With O=C(N/N=C/c1sc(N2CCCCC2)nc1-c1cccs1)c1cccnc1 the inhibition was 111% (active).
CCn1nnc2cc(C(=O)Nc3ccc(C(=O)OC(C)C)cc3)ccc21 gave an inhibition of 16.8%.
O=C(CSc1ncnc2sccc12)NC1CCS(=O)(=O)C1 (stereo not given) gave an inhibition of 4.8%.
In the case of O=C(NC(Cc1c[nH]c2ccccc12)C(=O)N/N=C/c1ccc(Br)cc1)c1cccs1 (stereo not given), the inhibition is reported as 68.7% (active).
Cc1cccc(NC(=O)c2sc3nc(N4CCOCC4)c4c(c3c2N)CCCC4)c1 was tested, and the inhibition was 4.35%.
With O=[N+]([O-])c1ccc(N/N=C2/CCCCC2c2ccccn2)c([N+](=O)[O-])c1 (stereo not given) the inhibition was 49.2% (active).
For CS(=O)(=O)c1ccccc1C(=O)Nc1ccc2sccc2c1, the inhibition was 11.8%.
COc1cccc(/C=N/Nc2ncc(C(F)(F)F)cc2Cl)c1O gave an inhibition of 9.55%.
Work on C=CCn1c(SCC(=O)NCc2ccccc2)nnc1-c1cc(Br)ccc1O yielded an inhibition of 13.4%.
CN(C)C(=O)CCc1ccc2c3c([nH]c2c1)[C@]1(C)[C@@H](C(=O)N2CCCCC2)C[C@H](CC(=O)NCCC2=CCCCC2)C(=O)N1CC3 showed an inhibition of 10.5%.
For Cc1ccccc1-n1nnc2c(=O)oc3ccccc3c21, the inhibition was 51.9% (active).
